In the supplement of paper PMC13380429 one finds morphology score and SARS-CoV-2 infection rate data, which are given here for 30 compounds.

SMILES strings stand for the structures.

One test has as its system Vero E6 infected with SARS-CoV-2. The experiment in a line: morphology score (similarity to uninfected cells); higher = more like uninfected cells. Particulars: 24 h.
For `COc1cc(Br)c(Nc2nc(-c3c(C)nc4ncccn34)cs2)c(Br)c1` (10 µM), the morphology score was -0.31.

As to `CCN(CCO)CCCC(C)Nc1ccnc2cc(Cl)ccc12` (stereo not given) [hydroxychloroquine] (10 µM), the morphology score worked out at 0.362.

The compound `CC[N+](CC)(CCNC(=O)C(=O)NCC[N+](CC)(CC)Cc1ccccc1Cl)Cc1ccccc1Cl` [ambenonium] (10 µM) came in with a morphology score of 0.131.

`Cc1ccsc1/C=C/C1=NCCCN1C` [morantel] (10 µM) gave a morphology score of -0.00401.

`C[C@H](N)Cn1ccc2cc(F)c(Cl)cc21` (10 µM) came in with a morphology score of 0.45.

The compound `C[C@]12CCC(=O)C[C@@H]1CC[C@@H]1[C@@H]2CC[C@]2(C)C=CC[C@@H]12` [androstenone] (10 µM) gave a morphology score of -0.064.

Consider `CN(C)C(=O)Oc1ccc[n+](C)c1` [mestinon] (10 µM), for which the morphology score worked out at 0.0902.

As to `CC1(C)O[C@@H]2[C@@H](CO[C@@]3(COS(N)(=O)=O)OC(C)(C)O[C@@H]23)O1` [topiramate] (10 µM), the morphology score came to 0.00625.

Another test has the same test system. Put plainly: SARS-CoV-2 infection rate relative to infected DMSO; higher = more infection, active = 60 or less. The conditions noted are these: 24 h.
For the compound `CCOc1ccccc1C(N)=O` [ethenzamide] (10 µM), the SARS-CoV-2 infection rate was 118% (inactive).

For `CC(=O)N[C@H]1[C@H]([C@H](O)[C@H](O)CO)OC(O)(C(=O)O)C[C@@H]1O` (mixture of isomers) [aceneuramic-acid] (10 µM), the SARS-CoV-2 infection rate is 104% (inactive).

Regarding `c1ccc2nc(C3=NCCN3)ccc2c1` (10 µM), the SARS-CoV-2 infection rate is 93% (inactive).

Consider `Oc1cc(O)cc(/C=C/c2ccc(O)c(O)c2)c1` [piceatannol] (10 µM), for which the SARS-CoV-2 infection rate is 112% (inactive).

With `CN[C@H]1C(=O)N[C@@H]2Cc3ccc(cc3)Oc3cc4cc(c3O[C@@H]3O[C@H](C(=O)O)[C@@H](O)[C@H](O)[C@H]3NC(=O)CCCCCCCCC(C)C)Oc3ccc(cc3Cl)[C@@H](O)[C@@H]3NC(=O)[C@H](NC(=O)[C@@H]4NC(=O)[C@@H](NC2=O)c2cc(cc(O)c2Cl)Oc2cc1ccc2O)c1ccc(O)c(c1)-c1c(O[C@H]2O[C@H](CO)[C@@H](O)[C@H](O)[C@@H]2O)cc(O)cc1[C@@H](C(=O)NCCCN(C)C)NC3=O` [dalbavancin] (10 µM), the SARS-CoV-2 infection rate was 113% (inactive).

Turning to `CC[C@H]1CN2CCc3cc(OC)c(OC)cc3[C@@H]2C[C@@H]1C[C@H]1NCCc2cc(OC)c(OC)cc21` [emetine] (0.833333 µM), the SARS-CoV-2 infection rate was 108% (inactive).

Take `CCOC(=O)[C@H](CCc1ccccc1)N[C@@H](C)C(=O)N1C(=O)N(C)C[C@H]1C(=O)O` [imidapril] (10 µM): the SARS-CoV-2 infection rate was 117% (inactive).

As for `Cc1c(OCC(F)(F)F)ccnc1C[S+]([O-])c1nc2ccccc2[nH]1` (stereo not given) [lansoprazole] (10 µM), the SARS-CoV-2 infection rate was 99% (inactive).

Consider `COc1cc2c(c(OC)c1OC)-c1c(cc3c(c1OC)OCO3)CC(C)C(C)C2` (stereo not given) [schisandrin-B] (10 µM), for which the SARS-CoV-2 infection rate is 99.5% (inactive).

`COc1ccc(CC2NCCc3cc(OC)c(OC)cc32)cc1OC` (stereo not given) [tetrahydropapaverine] (10 µM): the SARS-CoV-2 infection rate was 108% (inactive).

Consider `O=C(O)c1c(Cl)c(Cl)c(Cl)c(Cl)c1-c1c2cc(I)c(=O)c(I)c-2oc2c(I)c(O)c(I)cc12` [rose-bengal] (0.833333 µM), for which the SARS-CoV-2 infection rate is 98.2% (inactive).

With `C[C@H](Cc1ccc(OCC(=O)O)cc1)NC[C@H](O)c1cccc(Cl)c1` (10 µM), the SARS-CoV-2 infection rate was 107% (inactive).

Turning to `COCC[n+]1c2c(n(Cc3cnccn3)c1C)C(=O)c1ccccc1C2=O` (0.833333 µM), the SARS-CoV-2 infection rate is 108% (inactive).

For `CC(C)(C)c1ccc(/C=C/C(=O)Nc2ccc3c(c2)OCCO3)cc1` (10 µM), the SARS-CoV-2 infection rate was 110% (inactive).

For `CS(=O)(=O)c1ccc(-c2cn3ccccc3n2)cc1` [zolimidine] (10 µM), the SARS-CoV-2 infection rate is 85% (inactive).

With `CCc1cc(O)c(Oc2ccc(C(N)=O)cc2F)cc1F` (10 µM), the SARS-CoV-2 infection rate is 95.5% (inactive).

Turning to `COc1ccc(Cl)cc1[C@]1(F)C(=O)Nc2cc(C(F)(F)F)ccc21` [flindokalner] (10 µM), the SARS-CoV-2 infection rate is 99.5% (inactive).

For the compound `Nc1cccc2c1C(=O)N(C1CCC(=O)NC1=O)C2=O` (stereo not given) [pomalidomide] (10 µM), the SARS-CoV-2 infection rate was 108% (inactive).

For `CO/N=C1\CN(c2nc3c(cc2F)c(=O)c(C(=O)O)cn3C2CC2)CC1CN` (stereo not given) [gemifloxacin] (10 µM), the SARS-CoV-2 infection rate was 91.5% (inactive).

Consider `O/N=C/c1ccc(-c2ccc(O)c(F)c2)c(Cl)c1O` (10 µM), for which the SARS-CoV-2 infection rate is 76.5% (inactive).

On to `CC(C)(C)NCC(O)COc1cc(Cl)ccc1Cl` (stereo not given) [cloranolol] (10 µM), for which the SARS-CoV-2 infection rate was 100% (inactive).

With `c1ccc2c(c1)CN1CCCC1=N2` [desoxypeganine] (10 µM), the SARS-CoV-2 infection rate is 94.5% (inactive).
